PLK1 PBD inh: blocks phosphopeptide binding to human PLK1 polo-box domain; P53350; Plk1 PBD binding of FITC phosphopeptide, fluorescence polarization; Potency, µM, for the others: max response, negative = inhibition, usual class: inhibitors; actives 2.8% (n = 360,000); further: series mostly up to about 57 µM; nearly all actives have a fitted effect of over 65% in size
Target sequence (P53350 whole entry, looked up, the tested form may be a part): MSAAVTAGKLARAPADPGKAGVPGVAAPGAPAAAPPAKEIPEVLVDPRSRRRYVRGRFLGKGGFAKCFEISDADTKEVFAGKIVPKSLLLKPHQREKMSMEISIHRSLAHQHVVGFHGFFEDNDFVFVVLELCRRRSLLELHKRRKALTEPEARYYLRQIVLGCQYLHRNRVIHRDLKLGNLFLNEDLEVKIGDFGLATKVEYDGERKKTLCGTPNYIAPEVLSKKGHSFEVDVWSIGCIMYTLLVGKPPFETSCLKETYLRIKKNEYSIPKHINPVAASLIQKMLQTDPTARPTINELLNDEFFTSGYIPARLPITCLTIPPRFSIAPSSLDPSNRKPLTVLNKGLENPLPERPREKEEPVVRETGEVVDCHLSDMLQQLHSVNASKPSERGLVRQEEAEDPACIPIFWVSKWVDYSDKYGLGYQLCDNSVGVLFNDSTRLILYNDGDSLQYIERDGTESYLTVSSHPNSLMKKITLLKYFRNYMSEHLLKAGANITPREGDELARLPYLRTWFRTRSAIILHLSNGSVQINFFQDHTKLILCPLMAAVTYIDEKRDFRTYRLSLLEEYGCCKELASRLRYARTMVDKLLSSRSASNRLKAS
VDR inh: vitamin D3 receptor (human) inhibition; P11473; VDR-SRC2-3 peptide fluorescence polarization, 2 h; Potency, µM, for inactives: max response, negative = inhibition, usual class: inhibitors; actives 0.93% (n = 400,000)
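After 23 nl compound addition and a short centrifugation, plates sat for 2 hours at ambient temperature; polarization of fluorescence then indicated loss of VDR binding to peptide SRC2-3.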
KAT2A inh: inhibitors of human GCN5L2 histone acetyltransferase. Q92830. GCN5L2 HAT assay, ThioGlo1 CoA-SH fluorescence. Potency, µM (doses to about 58.9 µM), without a hit: top-dose activity change, negative = inhibition, actives largely listed as inhibitors. actives 0.21% (n = 390,000). AID 504327
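qHTS, 1536-well. 20nM enzyme, pH 7.5 HEPES/EDTA/Tween-20 buffer; 15 min compound preinc., RT. Start: 75uM H3(1-25), 70uM AcCoA, 50uM ThioGlo1. Read Ex340/Em540 at t=0 (autofluorescence flag) and t=20 min.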
TDP1 block: inhibitors of human tyrosyl-DNA phosphodiesterase TDP1 | Q9NUW8 | recombinant TDP1, AlphaScreen DNA substrate cleavage | Potency, µM (titrated, usually from 130 µM), for inactives: at the top dose activity change, negative = inhibition, most hits filed as inhibitors | actives 0.28% (n = 350,000); further: nearly all actives have a fitted effect of over 40% in size
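Steps: enzyme plus compound, 15 min RT; add biotin/phosphotyrosine-FITC oligonucleotide (15 nM final), react 5 min; add donor/acceptor beads (10 ug/ml final), 10 min; read AlphaScreen. Tdp1 at 1 nM final.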
DT40 TDP1 CPT: DT40-hTDP1 cell growth loss with CPT; chicken DT40 Tdp1-/-;hTDP1 cells + 20 nM CPT, ATP luminescence, 48 h; Potency, µM (highest dose often 46.2 µM), for the others: at the top dose activity change, negative = growth inhibition, most hits filed as inhibitors; actives 12% (n = 420,000); AID 686979; further: nearly all actives have a fitted effect of over 55% in size
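Chicken DT40 Tdp1-/- cells complemented with human TDP1, 400 cells/well, exposed to compounds plus 20 nM camptothecin for at least 48 h at 37 C; viability read as ATP content by CellTiter-Glo luminescence.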
DT40 TDP1 no CPT: qHTS for Inhibitors of human tyrosyl-DNA phosphodiesterase 1 (TDP1): qHTS in cells in absence of CPT | DT40 Tdp1-/- hTDP1 cells, no CPT, ATP luminescence, 48 h | Potency, µM (series often up to 46.2 µM), without a hit: top-dose activity change, negative = growth inhibition, most hits filed as inhibitors | actives 15% (n = 420,000); further: nearly all actives have a fitted effect of over 55% in size
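Seeded 400 DT40-hTDP1 cells/well (vehicle DMSO, no 20 nM CPT); pinned compounds; ≥48 hr at 37 °C; CellTiter-Glo luminescence as viability measure.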
The depositor's hits bear a star; ! = not confirmed by another sample; [ ] = another dose, or the depositor's remark. The list is not random: actives were taken first. Their share in the collection is about 18%. The call rests on the fitted dose curve; in most records, active means well fitted curve in the direction sought with a large enough effect; inconclusive means small, poorly fitted or top-dose-only effect, or another doubt; inactive means no such curve, though single readings can be large; an effect the other way counts as inactive or inconclusive. On the % scale 0 is the no-effect control and ±100 the full control effect; potency means the concentration at half of the fitted maximal effect.

How did CCN1C(=O)[C@H]2[C@@H](c3ccc(C)cc3)N3C(=O)N(c4ccc(C)cc4)C(=O)[C@@]3(Cc3ccc(Cl)cc3)[C@H]2C1=O do in these assays?
PLK1 PBD inh: -4.2%; VDR inh: -6.6%; KAT2A inh: -0.8%; DT40 TDP1 CPT: 18.4µM*; DT40 TDP1 no CPT: 20.6µM*

What do the screens show for `N#Cc1ccc2c(c1)C[C@]1(c3ccsc3)Oc3c(c(=O)oc4ccccc34)C2O1`?
KAT2A inh: -18.9%[12.7 µM]

What do the screens show for `Nc1nc(-c2ccccc2)c(CCCNc2ccccc2)c(=O)[nH]1`?
PLK1 PBD inh: 0.3%; VDR inh: 3.5%; DT40 TDP1 CPT: inconclusive; DT40 TDP1 no CPT: inconclusive

Results for Cc1ccc2c(c1)C(=O)N1[C@H]3c4ccccc4OC[C@@H]3[C@H](c3ccccc3)[C@]1(C)C(=O)N2 ?
PLK1 PBD inh: -5.1%; VDR inh: -2.6%; KAT2A inh: -9.0%; TDP1 block: 2.0%; DT40 TDP1 CPT: inconclusive; DT40 TDP1 no CPT: inconclusive

Results for O=S(=O)(Nc1cccc2ccccc12)c1ccc2ccccc2c1 ?
VDR inh: inconclusive; TDP1 block: 1.1%

What do the screens show for `COc1ccc(-c2nc(N3CCN(S(=O)(=O)c4ccccc4)CC3)c3ccccc3n2)cc1`?
VDR inh: -17.5%; TDP1 block: 2.2%

Results for CCCCN(C)c1nnc(NC(=O)Nc2cccc(C(C)=O)c2)s1 ?
VDR inh: 7.5%; KAT2A inh: -5.2%; TDP1 block: 5.7%; DT40 TDP1 CPT: inconclusive; DT40 TDP1 no CPT: inconclusive

What do the screens show for `CCOC(=O)c1cccc(Nc2ncnc3ccccc23)c1`?
PLK1 PBD inh: -2.1%; VDR inh: 7.5%; KAT2A inh: -4.3%; TDP1 block: 7.3%; DT40 TDP1 CPT: inconclusive; DT40 TDP1 no CPT: 13µM*

Results for COc1ccc(-c2coc3cc(OC(C)=O)cc(OC(C)=O)c3c2=O)cc1 ?
VDR inh: 4.3%; KAT2A inh: -10.3%; TDP1 block: 10.8%; DT40 TDP1 CPT: 9.4%; DT40 TDP1 no CPT: 10.5%

Results for CCN1CCCC1CNCc1cccc(OC)c1OCc1ccccc1F (stereo not given) ?
PLK1 PBD inh: 1.0%; VDR inh: -8.5%; KAT2A inh: 2.1%; TDP1 block: 1.9%; DT40 TDP1 CPT: -19.5%; DT40 TDP1 no CPT: -7.0%

How did Cc1ccc(C2=NN=C(NC(=O)C(F)(F)F)SC2)cc1 do in these assays?
PLK1 PBD inh: -24.0%; VDR inh: 50.1µM*; KAT2A inh: 1.1%; TDP1 block: 4.8%; DT40 TDP1 CPT: -6.0%; DT40 TDP1 no CPT: -8.9%

Results for COCCn1c(=O)c(-c2ccc(OC)cc2)nc2cnc(OCc3ccccc3)nc21 ?
VDR inh: -4.3%; KAT2A inh: -6.8%; DT40 TDP1 CPT: -2.3%; DT40 TDP1 no CPT: 14.0%

Results for Cc1cc(Nc2cc(Cl)cc(Cl)c2)nc(N)n1 ?
PLK1 PBD inh: 5.4%; VDR inh: -2.3%; KAT2A inh: 0.3%; TDP1 block: 8.9%; DT40 TDP1 CPT: inconclusive; DT40 TDP1 no CPT: 10.3µM*

Results for O=C(NN(C(=O)c1ccccc1)c1ccccc1)c1ccccc1 ?
PLK1 PBD inh: -1.3%; VDR inh: 15.8%; KAT2A inh: -1.0%; TDP1 block: 70.8µM*; DT40 TDP1 CPT: -13.7%; DT40 TDP1 no CPT: -6.9%

How did CC(C)Oc1cccc(C(=O)C2CCCN(Cc3cccn3-c3cccnc3)C2)c1 (stereo not given) do in these assays?
PLK1 PBD inh: 2.5%; VDR inh: -23.9%; KAT2A inh: -1.7%; TDP1 block: 8.3%; DT40 TDP1 CPT: inconclusive; DT40 TDP1 no CPT: 13µM*

How did Fc1ccc(/C=N/NC(=S)Nc2ccc(Cl)cc2Cl)cc1 do in these assays?
PLK1 PBD inh: -0.6%; VDR inh: 5.0%; KAT2A inh: -15.4%; TDP1 block: 1.2%; DT40 TDP1 CPT: 7.31µM*; DT40 TDP1 no CPT: 5.17µM*

How did Cc1ccc(-n2nc(C(C)(C)C)cc2NC(=O)Nc2ccc(OCCN3CCOCC3)c3ccccc23)cc1 do in these assays?
DT40 TDP1 CPT: -111.8%; DT40 TDP1 no CPT: inconclusive

How did COc1ccc(OC[C@@H](O)CNC(=O)c2cccc3c2C(=O)c2ccc(-c4ccc(F)cc4OCc4ccccc4)cc2S3(=O)=O)cc1 do in these assays?
PLK1 PBD inh: -16.4%; VDR inh: -0.2%; KAT2A inh: -10.7%; TDP1 block: 3.7%; DT40 TDP1 CPT: 7.31µM*; DT40 TDP1 no CPT: 10.3µM*

Results for Cc1ccc(OCCCCN2CCC(C)CC2)c(Br)c1 ?
PLK1 PBD inh: -5.5%; VDR inh: -0.5%; KAT2A inh: -3.2%; TDP1 block: 2.8%; DT40 TDP1 CPT: 23.1µM*; DT40 TDP1 no CPT: inconclusive

How did Cc1cccc(N2CCN(C(=O)C(Cc3ccccc3)n3cccc3)CC2)c1C (stereo not given) do in these assays?
PLK1 PBD inh: -17.0%; VDR inh: -19.7%; KAT2A inh: -27.2%; TDP1 block: 6.5%; DT40 TDP1 CPT: 18.4µM*; DT40 TDP1 no CPT: 16.4µM*

What do the screens show for `CC(C)(C)c1ccc(C(=O)O/N=C(\N)c2ccccn2)cc1`?
PLK1 PBD inh: -5.1%; VDR inh: -8.3%; KAT2A inh: -6.5%; DT40 TDP1 CPT: 23.1µM*; DT40 TDP1 no CPT: -21.8%

How did CCN(CC)CCN1C(=O)c2cccc3cc(N)cc(c23)C1=O do in these assays?
PLK1 PBD inh: inconclusive; VDR inh: 1.7%; KAT2A inh: -0.5%; TDP1 block: -2.6%; DT40 TDP1 CPT: 11.6µM*; DT40 TDP1 no CPT: 7.31µM*

Results for CCN(CC)C(=O)c1sc2[nH]c(=S)n(-c3ccccc3)c(=O)c2c1C ?
PLK1 PBD inh: -17.0%; VDR inh: 0.1%; KAT2A inh: -15.9%; TDP1 block: 6.2%; DT40 TDP1 CPT: 4.1%; DT40 TDP1 no CPT: -3.3%

Results for O=C(O)CC(CC(=O)O)c1ccc2c(c1)OCO2 ?
DT40 TDP1 CPT: 3.9%; DT40 TDP1 no CPT: -24.5%

What do the screens show for `COc1ccc(CNc2ncncc2-c2ccc(C(=O)N(C)C)cc2)c(OC)c1`?
VDR inh: -6.0%; KAT2A inh: -8.6%; DT40 TDP1 CPT: -22.7%; DT40 TDP1 no CPT: -15.5%

How did Cc1ccc(S(=O)(=O)N2CCN(C(=O)CCOc3ccccc3C)CC2)cc1C do in these assays?
PLK1 PBD inh: -4.5%; VDR inh: -25.3%; KAT2A inh: -9.6%; TDP1 block: -15.4%; DT40 TDP1 CPT: inconclusive; DT40 TDP1 no CPT: inconclusive

Results for COc1cc(C(CC(=O)N2CCOCC2)c2c(OC)cc(OC)c3c(-c4ccccc4)cc(=O)oc23)cc(OC)c1OC (stereo not given) ?
VDR inh: -11.7%; TDP1 block: 6.2%

How did CCOC(=O)c1ccc(N2CCN(c3cc(Cl)ccc3C)CC2)c(NC(=O)Nc2cccc(OC)c2)c1 do in these assays?
VDR inh: 13.9%; KAT2A inh: -2.3%; TDP1 block: 7.8%; DT40 TDP1 CPT: 16.4µM*; DT40 TDP1 no CPT: 9.2µM*

Screening results as filed in PubChem.
